Results on eight compounds are retold here after PubChem BioAssay (Tox21).

A short description of test [1]: qHTS assay to identify small molecule antagonists of the glucocorticoid receptor (GR) signaling pathway - cell viability counter screen (AID 720693). Further: nearly all actives have a fitted effect of over 55% in size.
Test [2] in a line: qHTS assay for identifying genotoxic compounds that show differential cytotoxicity against isogenic chicken DT40 cell lines with known DNA damage response pathways - wild type cell line (AID 743012). Further: nearly all actives have a fitted effect of over 60% in size. Further: potency means the concentration at half of the fitted maximal effect. The procedure, abridged:
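Parental DNA repair-proficient DT40 cells, 300 per well, were pre-incubated ~0.5 h at 37 C/5% CO2, pin-dosed with compounds in DMSO, then incubated 40 h. Viability was read as CellTiter-Glo luminescence after 30 min at room temperature.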
A general note: qHTS replaces the single test concentration by a dilution series.

Test [3] in a line: qHTS assay to identify small molecule antagonists of the androgen receptor (AR) signaling pathway - cell viability counter screen (AID 743033; further: nearly all actives have a fitted effect of over 45% in size).
A short description of test [4]: qHTS assay to identify small molecule antagonists of the androgen receptor (AR) signaling pathway using the MDA cell line - cell viability counter screen (AID 743041; further: nearly all actives have a fitted effect of over 45% in size). The procedure, abridged: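 MDA-kb2 AR-luc human breast carcinoma cells (MMTV-luciferase, AR/GR responsive) were treated with compounds plus R1881 agonist for 16 h at 37 °C. Viability was read as CellTiter-Fluor fluorescence in the same wells as the reporter assay.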

A short description of test [5]: qHTS assay to identify small molecule antagonists of the thyroid receptor (TR) signaling pathway - cell viability counter screen (AID 743064). Further: nearly all actives have a fitted effect of over 50% in size. The procedure, abridged:
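GH3.TRE-Luc cells, 4 h pre-plating; cpd + T3 1 nM final; 37 °C 23.5 h; CellTiter-Fluor 30 min; fluorescence read.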

The test system of test [6] is thyroid hormone receptor (rat, GH3 cells). Kind of test: qHTS assay to identify small molecule agonists of the thyroid receptor (TR) signaling pathway (AID 743066; calls by dose curve).
Test [7] is described as follows: qHTS assay to identify small molecule antagonists of the estrogen receptor alpha (ER-alpha) signaling pathway - cell viability counter screen (AID 743074; calls by dose curve; further: nearly all actives have a fitted effect of over 45% in size).
Test [8] concerns the target Estrogen receptor (Homo sapiens) (UniProt P03372). Kind of test: qHTS assay to identify small molecule agonists of the estrogen receptor alpha (ER-alpha) signaling pathway (AID 743075; calls by dose curve).
The target is the same in test [9]. In words: qHTS assay to identify small molecule agonists of the estrogen receptor alpha (ER-alpha) signaling pathway using the BG1 cell line (AID 743079). Further: nearly all actives have a fitted effect of over 20% in size. Particulars: BG1Luc4E2 cells, ERE-luciferase agonist, 22 h.
Test [10] is described as follows: qHTS assay to identify small molecule antagonists of the estrogen receptor alpha (ER-alpha) signaling pathway using the BG1 cell line (AID 743080; calls by dose curve;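 further: BG1 cells stimulated with 17beta-estradiol alongside compound; nearly all actives have a fitted effect of over 25% in size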; further: potency means the concentration at half of the fitted maximal effect). The procedure, abridged:
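Luciferase inhibition measured with ONE-Glo after 30 min at RT in BG1Luc4E2 cells given test compounds and 17beta-estradiol for 21.5 h at 37 C; CellTiter-Fluor viability read in the same wells beforehand.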

Test [11] is described as follows: qHTS assay to identify small molecule antagonists of the estrogen receptor alpha (ER-alpha) signaling pathway using the BG1 cell line - cell viability counter screen (AID 743081).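 Further: compound given together with 17beta-estradiol as the ER stimulus; nearly all actives have a fitted effect of over 45% in size.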 Further: potency means the concentration at half of the fitted maximal effect.
A further test addresses Aromatase (Homo sapiens) (UniProt P11511). In words: qHTS assay to identify aromatase inhibitors (AID 743083). Further: nearly all actives have a fitted effect of over 55% in size.
Test [12] can be described thus: qHTS assay to identify aromatase inhibitors - cell viability counter screen (AID 743084).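 Further: cells stimulated with testosterone during compound exposure; nearly all actives have a fitted effect of over 55% in size.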
Test [13] is described as follows: qHTS assay for identifying genotoxic compounds that show differential cytotoxicity against isogenic chicken DT40 cell lines with known DNA damage response pathways - Rev3 mutant cell line (AID 743014). Further: nearly all actives have a fitted effect of over 55% in size. Further: potency means the concentration at half of the fitted maximal effect.
Test [14] can be described thus: qHTS assay for identifying genotoxic compounds that show differential cytotoxicity against isogenic chicken DT40 cell lines with known DNA damage response pathways - Rad54/Ku70 mutant cell line (AID 743015). Further: nearly all actives have a fitted effect of over 60% in size. Further: potency means the concentration at half of the fitted maximal effect.
Test [15] has as its target Estrogen receptor (Homo sapiens) (UniProt P03372). Kind of test: qHTS assay to identify small molecule antagonists of the estrogen receptor alpha (ER-alpha) signaling pathway (AID 743069; active means well fitted curve in the direction sought with a large enough effect in the signal ratio in the repeat runs, not every such curve was filed as active; the % refers to the signal ratio). The procedure, abridged:
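HEK293 cells stably carrying an ER-alpha-UAS-bla beta-lactamase reporter were pre-cultured overnight in 2% charcoal-stripped FBS medium. Test compounds in DMSO were added together with 17beta-estradiol for 18 hr at 37C. Read-out was fluorescence after 2 hr with LiveBLAzer B/G FRET substrate at room temperature.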

In test [16] the target is Androgen receptor (Homo sapiens) (UniProt P10275). Kind of test: qHTS assay to identify small molecule antagonists of the androgen receptor (AR) signaling pathway (AID 743035; active means well fitted inhibition curve with a large enough effect in the signal ratio in the repeat runs, not every such curve was filed as active; the % refers to the signal ratio; further: potency means the concentration at half of the fitted maximal effect). The procedure, abridged:
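HEK293 cells stably carrying a UAS-driven beta-lactamase reporter (AR-UAS-bla GripTite) were plated for 4 h at 37C, then given compound and the agonist R1881 and incubated 16 h. Reporter activity was read by LiveBLAzer B/G FRET fluorescence after 2 h at room temperature.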

Test [17] has the same target. Kind of test: qHTS assay to identify small molecule agonists of the androgen receptor (AR) signaling pathway (AID 743036; active means well fitted activation curve with a large enough effect in the signal ratio in the repeat runs, with a control signal flat, not every such curve was filed as active; the % refers to the signal ratio). The procedure, abridged:
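AR-bla HEK293 cells, 2,000/well; 4 h preincubation 37C/5% CO2; compound (DMSO) 16 h at 37C; LiveBLAzer B/G FRET substrate 2 h RT; fluorescence intensity read-out.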

Test [18] shares this target. In words: qHTS assay to identify small molecule antagonists of the androgen receptor (AR) signaling pathway using the MDA cell line (AID 743042; further: nearly all actives have a fitted effect of over 55% in size; further: potency means the concentration at half of the fitted maximal effect). The procedure, abridged:
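MDA-kb2 cells (human breast carcinoma, stably carrying an MMTV-luciferase reporter responsive to AR and GR) were plated at 3,000 cells/well and preincubated 5 hr at 37C, then given compound plus R1881 agonist for 16 h. ONE-Glo luminescence was read.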

A short description of test [19]: qHTS assay to identify small molecule antagonists of the thyroid receptor (TR) signaling pathway (AID 743065). Further: nearly all actives have a fitted effect of over 55% in size. The procedure, abridged:
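GH3.TRE-Luc rat pituitary cells carrying two TR response elements driving luciferase were plated for 4 h, given compound plus 1 nM T3 (final), and incubated 23.5 h at 37 C. ONE-Glo luminescence measured reporter inhibition; CellTiter-Fluor fluorescence tracked cytotoxicity.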

Results filed as inconclusive are left out. A number with no mark means an inactive call. The source made the active and inactive calls. Unless noted, the call rests on the fitted dose curve; in most records, active means well fitted curve in the direction sought with a large enough effect in the repeat runs; inconclusive means weak or mixed curves; inactive means no such curve, though single readings can be large; an effect the other way counts as inactive or inconclusive.
On the % scale 0 is the no-effect control and ±100 the full control effect.

Chain of Androgen receptor (Homo sapiens) (P10275 whole entry, looked up): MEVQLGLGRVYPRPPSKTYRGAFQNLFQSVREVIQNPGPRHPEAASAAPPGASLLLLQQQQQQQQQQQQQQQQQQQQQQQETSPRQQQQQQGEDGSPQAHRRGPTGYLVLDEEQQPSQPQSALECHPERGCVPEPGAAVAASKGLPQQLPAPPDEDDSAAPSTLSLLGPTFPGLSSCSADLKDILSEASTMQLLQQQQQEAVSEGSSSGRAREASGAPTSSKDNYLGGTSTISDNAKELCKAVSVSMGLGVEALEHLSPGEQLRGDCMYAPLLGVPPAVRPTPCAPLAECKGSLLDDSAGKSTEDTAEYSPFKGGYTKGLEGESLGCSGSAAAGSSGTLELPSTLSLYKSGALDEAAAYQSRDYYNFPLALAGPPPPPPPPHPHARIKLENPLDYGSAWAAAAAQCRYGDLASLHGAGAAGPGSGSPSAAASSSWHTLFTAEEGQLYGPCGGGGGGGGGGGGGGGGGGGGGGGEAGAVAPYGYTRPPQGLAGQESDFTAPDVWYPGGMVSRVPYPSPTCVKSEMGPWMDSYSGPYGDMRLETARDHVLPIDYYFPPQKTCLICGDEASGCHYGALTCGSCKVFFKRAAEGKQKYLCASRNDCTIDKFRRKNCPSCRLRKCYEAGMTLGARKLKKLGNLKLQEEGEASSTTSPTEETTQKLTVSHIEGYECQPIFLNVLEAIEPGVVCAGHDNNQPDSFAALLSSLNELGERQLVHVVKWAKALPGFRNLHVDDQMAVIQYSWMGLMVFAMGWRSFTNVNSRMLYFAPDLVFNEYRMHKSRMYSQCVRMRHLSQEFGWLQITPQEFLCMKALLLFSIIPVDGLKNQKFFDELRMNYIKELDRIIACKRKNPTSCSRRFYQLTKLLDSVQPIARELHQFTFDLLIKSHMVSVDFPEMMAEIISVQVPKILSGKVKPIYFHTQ
Chain of Estrogen receptor (Homo sapiens) (P03372 whole entry, looked up): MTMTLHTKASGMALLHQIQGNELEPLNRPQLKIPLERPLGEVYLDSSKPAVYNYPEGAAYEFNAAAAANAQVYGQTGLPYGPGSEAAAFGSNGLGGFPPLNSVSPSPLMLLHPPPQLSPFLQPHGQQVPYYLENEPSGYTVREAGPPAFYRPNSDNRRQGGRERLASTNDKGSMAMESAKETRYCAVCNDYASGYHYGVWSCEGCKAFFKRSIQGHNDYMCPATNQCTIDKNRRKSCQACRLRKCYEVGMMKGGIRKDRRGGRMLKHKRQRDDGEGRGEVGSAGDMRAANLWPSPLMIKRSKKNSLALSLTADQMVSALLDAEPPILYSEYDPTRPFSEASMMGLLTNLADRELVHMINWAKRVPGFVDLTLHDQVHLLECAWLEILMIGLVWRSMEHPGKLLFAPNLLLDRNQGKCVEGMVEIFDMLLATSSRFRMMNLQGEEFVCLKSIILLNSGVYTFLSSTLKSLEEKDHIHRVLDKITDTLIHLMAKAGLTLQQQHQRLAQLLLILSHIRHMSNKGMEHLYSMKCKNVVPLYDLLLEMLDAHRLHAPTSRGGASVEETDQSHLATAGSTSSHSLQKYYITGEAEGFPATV
Chain of Aromatase (Homo sapiens) (P11511 whole entry, looked up): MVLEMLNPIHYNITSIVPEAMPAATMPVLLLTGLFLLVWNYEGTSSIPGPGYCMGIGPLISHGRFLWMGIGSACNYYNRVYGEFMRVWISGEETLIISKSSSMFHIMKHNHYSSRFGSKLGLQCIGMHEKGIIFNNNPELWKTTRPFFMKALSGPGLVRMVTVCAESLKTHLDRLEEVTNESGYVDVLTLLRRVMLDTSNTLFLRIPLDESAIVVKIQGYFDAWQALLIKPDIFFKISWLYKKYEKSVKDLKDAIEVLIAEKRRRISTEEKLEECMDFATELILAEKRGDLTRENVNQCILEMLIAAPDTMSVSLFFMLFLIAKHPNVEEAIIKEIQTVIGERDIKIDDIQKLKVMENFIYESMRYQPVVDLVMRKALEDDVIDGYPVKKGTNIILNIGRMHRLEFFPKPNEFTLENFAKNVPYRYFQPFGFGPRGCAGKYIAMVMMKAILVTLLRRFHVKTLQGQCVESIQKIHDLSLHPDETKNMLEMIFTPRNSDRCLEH

With `Cn1c(CCCC(=O)O)nc2cc(N(CCCl)CCCl)ccc21`, the Potency result in test [1], in [3], in [4], in [5], in test [6] and in [7] was “inactive” in each case. Further, the Potency result (in test [8]; in test [10]; with Aromatase (Homo sapiens); in test [12]) was “inactive” in each case. The Potency in [2] was 26.6 µM (active); in [11] it was 1.06 µM (active). The activation in [9] (at 70.3 µM (top of the series)) was -7.85%.
Regarding `CCN[C@@H](C)Cc1cccc(C(F)(F)F)c1`, the Potency result in test [1], in test [3], in test [4], in test [5], in test [6] and in test [15] was “inactive” throughout. Moreover, the Potency entry (in test [7]; in test [8]; in test [10]; in test [11]; with Aromatase (Homo sapiens); in test [12]) was “inactive” each time. Further, the Potency in [13] was 16.9 µM (active); in [14] it was 21.3 µM (active). The activation in test [9] (at 70.3 µM (top of the series)) is -18%.
For the compound `OCC(Cl)CCl` (centres undefined), the Potency entry in test [2], in test [13], in test [14], in test [3], in test [4] and in test [5] was “inactive” throughout. Further, the Potency result (in [6]; in test [7]; in test [8]; in test [10]; in test [11]; in the test with Aromatase (Homo sapiens)) was “inactive” each time. The Potency result in test [12] was “inactive”. The activation in test [9] (at 70.3 µM (top of the series)) is 3.3%.
Turning to `CC(C)(N)Cc1ccc(Cl)cc1`, the Potency result in test [1], in test [14], in test [3], in test [4], in test [6] and in test [15] was “inactive” throughout. Besides, the Potency result (in test [7]; in test [8]; in test [10]; in [11]; with Aromatase (Homo sapiens); in [12]) was “inactive” each time. Also, the activation in test [9] (at 70.3 µM (top of the series)) was 0.193%.
`CC[C@H](O)C(C[C@H](C)N(C)C)(c1ccccc1)c1ccccc1`: the Potency entry in test [1], in test [3], in test [4], in test [15], in test [7] and in test [8] was “inactive” in each case. The Potency result (in test [10]; in test [11]; with Aromatase (Homo sapiens); in test [12]) was “inactive” throughout. Besides, in test [2], the Potency was 62.3 µM (active). In addition, the activation in [9] (at 95 µM (top of the series)) is -12.1%.
As for `CC(Cl)(Cl)Cl`, the Potency entry in test [1], in test [2], in test [3], in test [4], in test [6] and in test [7] was “inactive” throughout. Moreover, the Potency entry (in test [11]; with Aromatase (Homo sapiens); in test [12]) was “inactive” each time.
Consider `CCOC1Oc2ccc(OS(C)(=O)=O)cc2C1(C)C` (centres undefined), for which the Potency entry (in [1]; in [5]; in test [19]; in [6]; in the test with Aromatase (Homo sapiens); in [12]) was “inactive” in each case. Also, the Potency is 27.1 µM (active) in test [13], 43.3 µM (active) in [16] and 60.6 µM (active) in test [18]. In addition, the compound was called inactive in test [17].
In the case of `Clc1cc2c(cc1Cl)Oc1cc(Cl)c(Cl)cc1O2`, the activity change, negative = cytotoxicity in [2] was 0.129% [at 0.343 µM]; in test [14], 7.26% [at 0.345 µM]; in test [3], -3.41% [at 0.284 µM]; in test [11], -0.0382% [at 0.341 µM]; in [12], 1.38% [at 0.342 µM]. The activity, negative = cytotoxicity in test [13] was 4.17% [at 0.343 µM]; in test [7] it was 14.4% [at 0.274 µM]. The activity change, negative = inhibition is -2.78% [at 0.284 µM] in [16] and -2.57% [at 0.341 µM] in test [18]. Besides, the activation is -3.9% [at 0.28 µM] in test [17], -1.12% [at 0.329 µM] in test [6], -4.62% [at 0.274 µM] in test [8] and -0.247% in test [9] (at 0.341 µM (top of the series)). Moreover, the viability change, negative = cytotoxic in test [4] is -3.89% [at 0.341 µM]. The activity change, negative = cytotoxic in [5] is 5.73% [at 0.341 µM]. Moreover, the results for the activity, negative = inhibition in test [19] and in test [15] were 0.19% [at 0.341 µM] and -7.88% [at 0.274 µM], respectively. In addition, the Potency in test [10] was 0.0007 µM (active).
